Experimental data as given in PubChem BioAssay (EPA / NIEHS).
Inconclusive results are not listed. Calls of active or inactive are those of the source. The calls were made as follows, unless noted: active = hit-call score of the fitted dose curve at least 0.9, where 1 is the maximum; inactive = score below 0.9.

Assays:
[1] = read-out: Monocyte Chemoattractant Protein-1 (MCP1), CCL2 (gene 6347); assay: BSK_LPS_MCP1: BioMAP Diversity Plus: LPS Assay for Monocyte Chemoattractant Protein-1 (MCP1) Biomarker Activity (AID 2283081); conditions: primary human HUVEC with PBMC; actives raise or lower the signal;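 as to AC50: secreted MCP-1 protein quantified by ELISA in culture supernatant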
Outline: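 Human umbilical vein endothelial cells co-cultured with PBMC, LPS-stimulated; secreted MCP-1 measured by ELISA 24 h after compound addition. Bidirectional curve fitting against DMSO baseline; SRB total-protein staining in parallel cultures for cytotoxicity.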

[2] = BSK_LPS_PGE2: BioMAP Diversity Plus: LPS Assay for Prostaglandin E2 (PGE2) Biomarker Activity (AID 2283082); conditions: primary human HUVEC with PBMC; actives raise or lower the signal;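 as to AC50: secreted prostaglandin E2 measured by ELISA in LPS-stimulated co-culture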
Outline: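 Endpoint derived from bidirectional curve fitting versus DMSO of ELISA-measured PGE2 in LPS-stimulated human primary vascular co-culture (HUVEC with PBMC) harvested at 24 h.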

[3] = read-out: Macrophage colony-stimulating factor (MCSF), CSF1 (gene 1435); assay: BSK_LPS_MCSF: BioMAP Diversity Plus: LPS Assay for Macrophage colony-stimulating factor (MCSF) Biomarker Activity (AID 2283083); conditions: primary human HUVEC with PBMC; actives raise or lower the signal
Outline: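 HUVEC–PBMC co-culture, M-CSF measured by ELISA 24 h after chemical dosing. Fitted in both directions relative to DMSO as negative control; overt cytotoxicity assessed by SRB total-protein staining in parallel cultures.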

[4] = read-out: Tissue Factor, F3 (gene 2152); assay: BSK_LPS_TissueFactor: BioMAP Diversity Plus: LPS Assay for Tissue Factor Biomarker Activity (AID 2283084); conditions: primary human HUVEC with PBMC; actives raise or lower the signal
Outline: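 Human umbilical vein endothelial cells co-cultured with PBMC were dosed with compound. Cell-surface CD142 was measured by ELISA 24 h later. Activity was fitted bidirectionally against DMSO, with SRB total-protein staining in parallel cultures for cytotoxicity.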

[5] = read-out: Vascular cell adhesion molecule 1 (VCAM1), VCAM1 (gene 7412); assay: BSK_LPS_VCAM1: BioMAP Diversity Plus: LPS Assay for Vascular cell adhesion molecule 1 (VCAM1) Biomarker Activity (AID 2283086); conditions: primary human HUVEC with PBMC; actives raise or lower the signal
Outline: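 Primary human vascular co-culture (umbilical vein endothelium plus PBMC) stimulated with LPS received chemical; 24 h later VCAM-1 was read by ELISA. Overt cytotoxicity was assessed by sulforhodamine B staining of parallel cultures at the same time point.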

[6] = read-out: CD38, CD38 (gene 952); assay: BSK_SAg_CD38: BioMAP Diversity Plus: SAg Assay for CD38 Biomarker Activity (AID 2283087); conditions: primary human HUVEC with PBMC; actives raise or lower the signal
Outline: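 Fluorescence ELISA of cell-surface CD38 served as the read-out, with either increase or decrease fitted against DMSO controls. Cells were a human umbilical vein endothelium plus PBMC co-culture under SEB/TSST-1 stimulation, measured 24 h after dosing.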

[7] = read-out: CD40, CD40 (gene 958); assay: BSK_SAg_CD40: BioMAP Diversity Plus: SAg Assay for CD40 Biomarker Activity (AID 2283088); conditions: primary human HUVEC with PBMC; actives raise or lower the signal
Outline: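 HUVEC plus PBMC co-culture, superantigen-activated, with CD40 read by ELISA 24 h after dosing. Curves fitted in both directions against DMSO. Overt cytotoxicity checked by parallel SRB total-protein staining.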

[8] = read-out: CD69, CD69 (gene 969); assay: BSK_SAg_CD69: BioMAP Diversity Plus: SAg Assay for CD69 Biomarker Activity (AID 2283089); conditions: primary human HUVEC with PBMC; actives raise or lower the signal;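 as to AC50: cell surface CD69 protein quantified by ELISA with fluorescence detection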
Outline: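 Values derive from bidirectional fitting relative to DMSO vehicle. Cells: umbilical vein endothelium plus peripheral blood mononuclear cells, treated 24 h before fluorescent ELISA for CD69.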

[9] = read-out: Monocyte Chemoattractant Protein-1 (MCP1), CCL2 (gene 6347); assay: BSK_SAg_MCP1: BioMAP Diversity Plus: SAg Assay for Monocyte Chemoattractant Protein-1 (MCP1) Biomarker Activity (AID 2283090); conditions: primary human HUVEC with PBMC; actives raise or lower the signal
Outline: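 MCP-1 levels in the endothelial–PBMC SAg co-culture were quantified by ELISA at 24 h post-dosing; both increases and decreases versus DMSO scored. Cytotoxicity monitored by SRB total protein in parallel cultures.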

[10] = read-out: E-selectin (Homo sapiens) (UniProt P16581); assay: BSK_SAg_Eselectin: BioMAP Diversity Plus: SAg Assay for Eselectin Biomarker Activity (AID 2283091); conditions: primary human HUVEC with PBMC; actives raise or lower the signal
Outline: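 Human umbilical vein endothelial cells co-cultured with peripheral blood mononuclear cells, SAg system. E-selectin is measured by ELISA 24 h after dosing and fitted bidirectionally against DMSO. Cytotoxicity is checked by SRB staining of parallel cultures.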

[11] = read-out: Monokine induced gamma interferon (MIG), CXCL9 (gene 4283); assay: BSK_SAg_MIG: BioMAP Diversity Plus: SAg Assay for Monokine induced gamma interferon (MIG) Biomarker Activity (AID 2283092); conditions: primary human HUVEC with PBMC; actives raise or lower the signal
Outline: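 Values reflect bidirectional fitting of ELISA-measured MIG against DMSO vehicle, taken 24 h after dosing of a co-culture of human umbilical vein endothelial cells and peripheral blood mononuclear cells.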

[12] = BSK_SAg_PBMCCytotoxicity: PBMC Cytotoxicity Assessment in the BioMAP Diversity Plus: SAg Assay (AID 2283093); conditions: primary human HUVEC with PBMC;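 also: PBMC viability measured as Alamar Blue reduction fluorescence at 546/580 nm; fitted both ways against DMSO so a hit may be loss or gain of signal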;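 as to AC50: PBMC superantigen activated with SEB plus TSST-1 one hour after compound addition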
Outline: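 HUVEC/PBMC co-culture; PBMC exposed to chemical 1 h before SEB and TSST-1 activation (20 ng/mL each), incubated 90 h, then Alamar Blue 6 h, fluorescence 546/580 nm. Bidirectional fit versus DMSO baseline.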

[13] = read-out: Interleukin-8 (IL8), CXCL8 (gene 3576); assay: BSK_SAg_IL8: BioMAP Diversity Plus: SAg Assay for Interleukin-8 (IL8) Biomarker Activity (AID 2283094); conditions: primary human HUVEC with PBMC; actives raise or lower the signal
Outline: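 In this co-culture of human umbilical vein endothelium with peripheral blood mononuclear cells, IL-8 is assayed by ELISA at 24 h. DMSO serves as baseline for bidirectional curve fitting.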

[14] = BSK_SAg_Proliferation: Cell Proliferation Assessment in the BioMAP Diversity Plus: SAg Assay (AID 2283095); conditions: primary human HUVEC with PBMC;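 also: relative cell number as total protein by SRB absorbance in sub-confluent culture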
Outline: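 Readout is SRB-stained protein (560 nm) in a primary human HUVEC and PBMC co-culture; sub-confluent cultures are read at 96 h. Activity is fitted bidirectionally using DMSO as baseline.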

[15] = BSK_SAg_SRB: Viability Assessment in the BioMAP Diversity Plus: SAg Assay (AID 2283096); conditions: primary human HUVEC with PBMC;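 also: cells read one day after compound addition; hits may be either gain or loss of signal compared with DMSO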
Outline: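 Human umbilical vein endothelial cells co-cultured with PBMC, read 24 h after compound dosing. Total protein measured by sulforhodamine B staining (0.1% SRB after 10% TCA fixation, absorbance 560 nm); bidirectional fit versus DMSO baseline.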

[16] = target: human CYP2A6, CYP2A6 (gene 1548) (UniProt P11509); assay: NVS_ADME_hCYP2A6: NovaScreen (NVS) CYP450-related Enzyme Activity (ADME) Assay for human CYP2A6 (AID 2283099; active = hit-call score of the fitted dose curve at least 0.9, where 1 is the maximum)
Outline: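 Recombinant human CYP2A6 expressed in insect cells, cell-free; fluorogenic substrate turnover read by fluorescence intensity 0.5 h after dosing. Primary screen 10 uM in duplicate, then concentration-response up to 20 uM; acetonitrile as negative control.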

[17] = target: human CYP2B6, CYP2B6 (gene 1555) (UniProt P20813); assay: NVS_ADME_hCYP2B6: NovaScreen (NVS) CYP450-related Enzyme Activity (ADME) Assay for human CYP2B6 (AID 2283101; active = hit-call score of the fitted dose curve at least 0.9, where 1 is the maximum)
Outline: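 Compounds were first screened in duplicate at 10 uM against recombinant enzyme, with the fluorescent product measured after 1 hour. Active compounds were retested over a concentration series. Loss of fluorescence versus acetonitrile control was scored as reduced enzyme activity.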

Measured: AC50

E-selectin (Homo sapiens), sequence (P16581 whole entry, looked up): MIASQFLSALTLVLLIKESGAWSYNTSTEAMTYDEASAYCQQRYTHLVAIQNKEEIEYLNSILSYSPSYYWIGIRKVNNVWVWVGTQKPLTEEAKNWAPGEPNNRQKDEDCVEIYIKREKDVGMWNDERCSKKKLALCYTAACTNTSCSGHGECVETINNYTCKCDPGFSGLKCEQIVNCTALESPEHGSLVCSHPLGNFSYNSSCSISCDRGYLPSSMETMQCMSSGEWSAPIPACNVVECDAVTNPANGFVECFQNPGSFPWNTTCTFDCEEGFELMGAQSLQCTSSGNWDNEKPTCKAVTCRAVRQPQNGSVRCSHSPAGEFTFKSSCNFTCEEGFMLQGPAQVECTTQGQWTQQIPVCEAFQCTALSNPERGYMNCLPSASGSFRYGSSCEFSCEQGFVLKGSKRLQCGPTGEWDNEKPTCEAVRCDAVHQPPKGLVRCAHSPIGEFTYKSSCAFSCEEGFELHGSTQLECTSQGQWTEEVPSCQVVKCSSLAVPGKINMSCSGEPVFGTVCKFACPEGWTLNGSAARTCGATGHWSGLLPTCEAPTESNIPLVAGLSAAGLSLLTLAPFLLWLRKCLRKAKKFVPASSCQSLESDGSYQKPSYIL
human CYP2B6, CYP2B6 (gene 1555), sequence (P20813 whole entry, looked up): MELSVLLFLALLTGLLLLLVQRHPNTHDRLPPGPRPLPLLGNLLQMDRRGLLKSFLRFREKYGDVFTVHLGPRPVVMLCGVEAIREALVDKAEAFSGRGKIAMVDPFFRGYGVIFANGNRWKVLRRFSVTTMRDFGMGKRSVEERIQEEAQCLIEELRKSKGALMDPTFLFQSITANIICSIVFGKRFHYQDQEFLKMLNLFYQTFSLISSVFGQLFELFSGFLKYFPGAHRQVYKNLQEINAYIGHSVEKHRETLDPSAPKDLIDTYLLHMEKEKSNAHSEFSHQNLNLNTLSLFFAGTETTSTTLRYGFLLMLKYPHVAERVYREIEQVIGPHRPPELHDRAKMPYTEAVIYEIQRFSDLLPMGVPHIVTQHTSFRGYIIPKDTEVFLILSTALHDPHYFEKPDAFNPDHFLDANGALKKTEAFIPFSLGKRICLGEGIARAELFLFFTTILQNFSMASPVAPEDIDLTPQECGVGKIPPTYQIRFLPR
human CYP2A6, CYP2A6 (gene 1548), sequence (P11509 whole entry, looked up): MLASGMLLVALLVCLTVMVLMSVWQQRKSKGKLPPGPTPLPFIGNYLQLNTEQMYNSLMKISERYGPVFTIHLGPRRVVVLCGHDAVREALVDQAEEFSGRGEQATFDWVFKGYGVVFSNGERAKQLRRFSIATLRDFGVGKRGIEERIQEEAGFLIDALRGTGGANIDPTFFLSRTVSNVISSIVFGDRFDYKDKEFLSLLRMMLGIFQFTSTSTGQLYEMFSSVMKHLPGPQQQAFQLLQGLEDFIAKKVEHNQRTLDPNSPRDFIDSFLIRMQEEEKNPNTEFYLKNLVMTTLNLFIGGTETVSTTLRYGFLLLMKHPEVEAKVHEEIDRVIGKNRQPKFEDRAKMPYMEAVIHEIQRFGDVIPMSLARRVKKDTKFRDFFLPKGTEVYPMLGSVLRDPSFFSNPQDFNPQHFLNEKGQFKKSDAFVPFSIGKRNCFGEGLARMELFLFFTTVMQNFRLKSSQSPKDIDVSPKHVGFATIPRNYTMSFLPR

CC(=O)CC(C)(C)O
not listed: [16] | [17]
inactive: all other assays above

OC1CCC(C2CCCCC2)CC1 (stereo not drawn)
not listed: [11] | [16] | [17]
inactive: all other assays above

CCCCC(CC)COC(=O)CCCCC(=O)OCC(CC)CCCC (stereo not drawn)
not listed: [16] | [17]
inactive: all other assays above

CCCCCCCCOC(=O)CCCCCCCCC(=O)OCCCCCCCC
not listed: [11] | [16] | [17]
inactive: all other assays above

Cc1oc(-c2ccccc2)nc1CCOc1ccc(C[C@H](Nc2ccccc2C(=O)c2ccccc2)C(=O)O)cc1
active: [1] 16.1 µM | [2] 8.83 µM | [3] 30.6 µM | [4] 31.6 µM | [5] 33.1 µM | [6] 28.6 µM | [7] 30 µM | [8] 14.4 µM | [9] 24.1 µM | [10] 31.5 µM | [12] 28.9 µM | [13] 15.8 µM | [14] 19.3 µM | [15] 18.8 µM

COc1ccc([N+](=O)[O-])cc1N
active: [16] 5.77 µM
inactive: all other assays above

CN1CCC[C@H]1c1cccnc1
not listed: [11] | [16] | [17]
inactive: all other assays above
